From the antibiotic and cytotoxicity screens of Wong et al. (2023)
Hit rate of the full screen: of about 39,000 compounds, about 3,300 (8.5%) were called active. Many of the other results were omitted from the sample, so actives are more common in it than they were.

These molecules were tested on HepG2 (assay: cytotoxicity call (relative viability < 0.9)). Conditions: 10 µM.
C[C@@H]1CN([C@@H](C)CO)C(=O)c2cccc(NC(=O)Nc3ccc(F)cc3)c2O[C@H]1CN(C)CC1CCCCC1 was tested, and the cytotoxicity call was “inactive”.
Nc1ncnc2c1ncn2[C@H]1O[C@@H](CO)[C@H](O)[C@@H]1O was tested, and the cytotoxicity call was “inactive”.
C[C@@H]1CN([C@H](C)CO)S(=O)(=O)c2ccc(-c3cccc(C(=O)N(C)C)c3)cc2O[C@@H]1CN(C)C(=O)Cc1ccccn1 was tested, and the cytotoxicity call was “inactive”.
C[C@H](CO)N1C[C@H](C)[C@@H](CN(C)Cc2ccc(C(=O)Nc3ccccc3N)cc2)Oc2ccc(NS(=O)(=O)c3ccc(Cl)cc3)cc2C1=O was tested, and the cytotoxicity call was “inactive”.
In the case of CC(C)NC(=O)N(C)C[C@@H]1Oc2ccc(NS(=O)(=O)c3cn(C)cn3)cc2C(=O)N([C@@H](C)CO)C[C@H]1C, the cytotoxicity call is reported as “inactive”.
In the case of Cc1ccc(Oc2ccc(CN)cc2)cc1, the cytotoxicity call is reported as “active”.
With C[C@H](CO)N1C[C@H](C)[C@@H](CN(C)C(=O)Nc2cccc3ccccc23)OCCCC[C@H](C)Oc2ccc(NC(=O)Nc3ccc4c(c3)OCO4)cc2C1=O the cytotoxicity call was “inactive”.
COc1cc(OC)cc(C(=O)N(Cc2ccco2)Cc2cc3ccc(SC)cc3nc2-c2cccc(OC)c2)c1 was tested, and the cytotoxicity call was “inactive”.
For C[C@@H]1CN([C@H](C)CO)C(=O)c2c(c3ccccc3n2C)-c2ccccc2CO[C@H]1CN(C)Cc1ccccc1C(F)(F)F, the cytotoxicity call was “active”.
C[C@@H]1CCCCO[C@@H](CN(C)C(=O)C2CCCCC2)[C@@H](C)CN([C@H](C)CO)C(=O)c2cc(NC(=O)c3ccncc3)ccc2O1 was tested, and the cytotoxicity call was “inactive”.
With Cc1ccc(S(=O)(=O)N(C)C[C@H]2Oc3ccc(NS(C)(=O)=O)cc3CC(=O)N([C@@H](C)CO)C[C@H]2C)cc1 the cytotoxicity call was “inactive”.
With CCCN(C)C[C@@H]1OCCCC[C@H](C)Oc2ccc(NC(=O)Nc3ccc(C(F)(F)F)cc3)cc2C(=O)N([C@H](C)CO)C[C@@H]1C the cytotoxicity call was “active”.
With C[C@@H]1CN([C@H](C)CO)C(=O)c2ccccc2-c2ccccc2CO[C@@H]1CN(C)S(=O)(=O)c1ccc(C(F)(F)F)cc1 the cytotoxicity call was “inactive”.
With CNC[C@H]1Oc2cc(C#CC(C)(C)O)ccc2S(=O)(=O)N([C@H](C)CO)C[C@@H]1C the cytotoxicity call was “inactive”.
In the case of C[C@@H]1CN([C@@H](C)CO)C(=O)CCCn2nncc2CO[C@@H]1CN(C)C(=O)C1CC1, the cytotoxicity call is reported as “inactive”.
With COC(=O)c1c(C(=O)OC)c2n(c(=O)c1-c1ccccc1)[C@@H]1c3ccccc3O[C@@](COCc3ccc(OC)cc3)([C@@H]1CO[Si](C)(C)C(C)(C)C)N2C the cytotoxicity call was “inactive”.
C[C@H](CO)N1C[C@H](C)[C@H](CN(C)Cc2ccc(Oc3ccccc3)cc2)Oc2ccc(NC(=O)C3CC3)cc2C1=O was tested, and the cytotoxicity call was “inactive”.
For COc1cccc(S(=O)(=O)N2C[C@H](O)COC[C@@H]3O[C@H](CC(=O)N4CCN(C)CC4)CC[C@H]32)c1, the cytotoxicity call was “inactive”.
In the case of CC(C)NC(=O)N(C)C[C@H]1Oc2c(NC(=O)NC3CCCCC3)cccc2C(=O)N([C@H](C)CO)C[C@@H]1C, the cytotoxicity call is reported as “inactive”.
For COc1ccccc1C(=O)Nc1ccc2c(c1)C(=O)N(C)[C@H]1CC[C@@H](CC(=O)NCCc3ccncc3)O[C@@H]1CO2, the cytotoxicity call was “inactive”.
In the case of COc1ccc(NC(=O)Nc2ccc3c(c2)CC(=O)N([C@H](C)CO)C[C@H](C)[C@H](CN(C)Cc2ccc(Oc4ccccc4)cc2)O3)cc1, the cytotoxicity call is reported as “active”.
In the case of CCCN(C)C[C@@H]1OCCCC[C@@H](C)Oc2ccc(NC(=O)Nc3ccc(F)cc3)cc2C(=O)N([C@H](C)CO)C[C@H]1C, the cytotoxicity call is reported as “inactive”.
In the case of CC12CCC3c4ccc(O)cc4CCC3C1CC(O)C2O (centres undefined), the cytotoxicity call is reported as “inactive”.
With Cc1noc(C)c1S(=O)(=O)Nc1ccc2c(c1)CC(=O)N([C@H](C)CO)C[C@@H](C)[C@H](CN(C)S(C)(=O)=O)O2 the cytotoxicity call was “inactive”.
COCCNC(=O)C[C@@H]1C[C@@H]2c3cc(NC(=O)COC)ccc3O[C@@H]2[C@@H](CO)O1 was tested, and the cytotoxicity call was “inactive”.
In the case of CC(C)NC(=O)Nc1ccc2c(c1)C(=O)N([C@H](C)CO)C[C@H](C)[C@@H](CN(C)Cc1ccc(Oc3ccccc3)cc1)O2, the cytotoxicity call is reported as “inactive”.
COc1cc(C=CC(=O)O)cc(OC)c1O was tested, and the cytotoxicity call was “inactive”.
In the case of C[C@H](CO)N1C[C@H](C)[C@H](CN(C)Cc2ccc3c(c2)OCO3)OCCCC[C@H](C)Oc2ccc(NC(=O)NC3CCCCC3)cc2C1=O, the cytotoxicity call is reported as “active”.
With CN1CCN(C(=O)C[C@@H]2C=C[C@@H](NC(=O)Nc3ccccc3F)[C@@H](CO)O2)CC1 the cytotoxicity call was “inactive”.
In the case of Cc1ccc(S(=O)(=O)N(C)C[C@H]2Oc3ccc(NC(=O)Nc4ccc(C(F)(F)F)cc4)cc3CC(=O)N([C@H](C)CO)C[C@@H]2C)cc1, the cytotoxicity call is reported as “inactive”.
C[C@@H]1CN([C@H](C)CO)C(=O)c2c(c3ccccc3n2C)-c2ccccc2CO[C@H]1CN(C)C(=O)[C@H](C)c1ccccc1 was tested, and the cytotoxicity call was “inactive”.
In the case of C[C@@H]1CN([C@@H](C)CO)C(=O)c2cc(NC(=O)Cc3ccccc3)ccc2O[C@@H]1CN(C)S(=O)(=O)c1cccs1, the cytotoxicity call is reported as “inactive”.
For C[C@H]1CN([C@@H](C)CO)S(=O)(=O)c2ccc(C#Cc3ccccc3)cc2O[C@@H]1CN(C)S(C)(=O)=O, the cytotoxicity call was “inactive”.
In the case of Cc1ccc(S(=O)(=O)N(C)C[C@@H]2Oc3c(NC(=O)C4CCOCC4)cccc3C(=O)N([C@@H](C)CO)C[C@@H]2C)cc1, the cytotoxicity call is reported as “inactive”.
For C[C@@H]1CN([C@@H](C)CO)C(=O)Cc2cc(NC(=O)c3ccncc3)ccc2O[C@H]1CN(C)S(=O)(=O)c1cccs1, the cytotoxicity call was “inactive”.
With COc1nonc1NC(C)=O the cytotoxicity call was “inactive”.
In the case of COc1cccc(C#Cc2ccc3c(c2)O[C@@H](CN(C)C(=O)CN2CCOCC2)[C@H](C)CN([C@@H](C)CO)S3(=O)=O)c1, the cytotoxicity call is reported as “inactive”.
For C[C@@H]1CN([C@H](C)CO)C(=O)c2cc(NS(=O)(=O)c3cccs3)ccc2O[C@H]1CN(C)S(=O)(=O)c1cccs1, the cytotoxicity call was “active”.
c1ccc(-c2cc(-c3nc4ccccc4[nH]3)c3ccccc3n2)cc1 was tested, and the cytotoxicity call was “inactive”.
In the case of Cc1noc(C)c1NC(=O)N(C)C[C@@H]1OCCCC[C@H](C)Oc2ccc(NC(=O)NC3CCCCC3)cc2C(=O)N([C@@H](C)CO)C[C@@H]1C, the cytotoxicity call is reported as “inactive”.
For C[C@H]1CN([C@@H](C)CO)C(=O)c2cc(NC(=O)c3ccncc3)ccc2O[C@@H]1CN(C)S(=O)(=O)c1cccs1, the cytotoxicity call was “inactive”.
C[C@H]1CN([C@@H](C)CO)C(=O)c2cc(NC(=O)Nc3ccc(C(F)(F)F)cc3)ccc2O[C@@H]1CN(C)S(=O)(=O)c1ccc(Cl)cc1 was tested, and the cytotoxicity call was “active”.
CCCCOc1cc(C(=O)NCCN(CC)CC)c2ccccc2n1.Cl was tested, and the cytotoxicity call was “inactive”.
C[C@@H]1CN([C@H](C)CO)C(=O)c2cc(NC(=O)NC3CCCCC3)ccc2O[C@@H](C)CCCCO[C@@H]1CN(C)Cc1ccc(C(F)(F)F)cc1 was tested, and the cytotoxicity call was “inactive”.
With COCCNC(=O)C[C@@H]1C[C@H]2c3cc(NC(=O)COC)ccc3O[C@H]2[C@@H](CO)O1 the cytotoxicity call was “inactive”.
With CC1(C)CC[C@]2(C(=O)O[C@@H]3O[C@H](CO[C@@H]4O[C@H](CO)[C@@H](O)[C@H](O)[C@H]4O)[C@@H](O)[C@H](O)[C@H]3O)CC[C@]3(C)C(=CC[C@H]4[C@@]5(C)CC[C@H](O[C@@H]6OC[C@H](O)[C@H](O)[C@H]6O)C(C)(C)[C@@H]5CC[C@]43C)[C@@H]2C1 the cytotoxicity call was “inactive”.
C[C@@H]1CN([C@@H](C)CO)C(=O)c2cccc(NC(=O)Nc3ccc(F)cc3)c2O[C@@H]1CN(C)S(C)(=O)=O was tested, and the cytotoxicity call was “inactive”.
With CN1N=C2CCN(C(=O)[C@@H](COCc3ccccc3)NC(=O)C(C)(C)N)C[C@@]2(Cc2ccccc2)C1=O the cytotoxicity call was “inactive”.
In the case of O=C(C[C@@H]1C[C@@H]2c3cc(NC(=O)c4ccc5c(c4)OCO5)ccc3O[C@@H]2[C@@H](CO)O1)NCc1ccc(Oc2ccccc2)cc1, the cytotoxicity call is reported as “inactive”.
With C[C@@H]1CN([C@@H](C)CO)C(=O)c2cc(NS(=O)(=O)c3ccccc3)ccc2O[C@@H](C)CCCCO[C@@H]1CN(C)S(=O)(=O)c1cn(C)cn1 the cytotoxicity call was “inactive”.
In the case of C[C@@H]1CN([C@H](C)CO)C(=O)Cc2cc(NC(=O)Nc3ccc(C(F)(F)F)cc3)ccc2O[C@@H]1CN(C)Cc1ccc(C(F)(F)F)cc1, the cytotoxicity call is reported as “active”.
C[C@@H]1CN([C@@H](C)CO)C(=O)c2cc(NS(=O)(=O)c3ccccc3)ccc2O[C@@H]1CN(C)C(=O)Nc1cccc2ccccc12 was tested, and the cytotoxicity call was “inactive”.
With COC(=O)CCCCCCC(=O)Nc1ccc([C@H]2O[C@H](CSc3nc(-c4ccccc4)c(-c4ccccc4)o3)C[C@H](c3ccc(NC(=O)CCCCCCC(=O)OC)cc3)O2)cc1 the cytotoxicity call was “inactive”.
In the case of O=C(Cc1ccncc1)Nc1ccc2c(c1)[C@H]1C[C@H](CC(=O)N3CCc4ccccc4C3)O[C@@H](CO)[C@H]1O2, the cytotoxicity call is reported as “inactive”.
In the case of c1nc2c(c(N3CCOCC3)n1)CCNCC2, the cytotoxicity call is reported as “inactive”.
C[C@@H]1CN([C@@H](C)CO)C(=O)c2cccc(NC(=O)Nc3ccc(C(F)(F)F)cc3)c2O[C@@H]1CN(C)Cc1ccc(Cl)c(Cl)c1 was tested, and the cytotoxicity call was “active”.
In the case of OCCNC(=S)Nc1ccccc1, the cytotoxicity call is reported as “inactive”.
With Cc1noc(C)c1S(=O)(=O)Nc1cccc2c1O[C@@H](CN(C)S(C)(=O)=O)[C@@H](C)CN([C@H](C)CO)C2=O the cytotoxicity call was “inactive”.
With C[C@@H]1CCCCO[C@H](CN(C)Cc2ccc(C(=O)Nc3ccccc3N)cc2)[C@@H](C)CN([C@H](C)CO)C(=O)c2cc(NC(=O)c3ccccc3)ccc2O1 the cytotoxicity call was “active”.
COc1ccc(NC(=O)Nc2ccc3c(c2)C(=O)N([C@@H](C)CO)C[C@H](C)[C@H](CN(C)Cc2ccccc2)OCCCC[C@@H](C)O3)cc1 was tested, and the cytotoxicity call was “inactive”.
COc1cccc(C#Cc2ccc([C@@H]3[C@H](CO)N4C(=O)CN(S(=O)(=O)c5ccccc5C)C[C@@H]34)cc2)c1 was tested, and the cytotoxicity call was “inactive”.
C[C@@H]1CN([C@@H](C)CO)C(=O)c2cc(NC(=O)C3CC3)ccc2O[C@@H]1CN(C)S(=O)(=O)c1cccs1 was tested, and the cytotoxicity call was “inactive”.
For Cc1ccc(S(=O)(=O)N(C)C[C@@H]2Oc3c(NS(=O)(=O)c4cccs4)cccc3C(=O)N([C@H](C)CO)C[C@@H]2C)cc1, the cytotoxicity call was “active”.
In the case of C[C@H]1CN([C@@H](C)CO)C(=O)Cc2cc(NS(=O)(=O)c3ccccc3)ccc2O[C@@H]1CN(C)Cc1ccc(Oc2ccccc2)cc1, the cytotoxicity call is reported as “inactive”.
C[C@@H]1CN([C@H](C)CO)C(=O)c2cc(NC(=O)Cc3ccccc3)ccc2O[C@@H](C)CCCCO[C@@H]1CN(C)CC1CCCCC1 was tested, and the cytotoxicity call was “inactive”.
For COc1cc2c(cc1OC)CN(CCc1ccc(NC(=O)c3cc(OC)c(OC)cc3NC(=O)c3cnc4ccccc4c3)cc1)CC2, the cytotoxicity call was “active”.
With CC(=O)c1ccc(S(=O)(=O)N2[C@@H]3CC[C@@H](C3)[C@H]2c2nc3cccc(OCc4ccc(F)cc4)c3[nH]2)cc1 the cytotoxicity call was “inactive”.
C[C@@H]1CN([C@H](C)CO)C(=O)Cc2cc(NC(=O)CCCCCC(=O)Nc3ccccc3N)ccc2O[C@@H]1CN(C)Cc1ccc(Oc2ccccc2)cc1 was tested, and the cytotoxicity call was “active”.
Cc1ccc(S(=O)(=O)Nc2ccc3c(c2)CC(=O)N([C@@H](C)CO)C[C@@H](C)[C@H](CN(C)Cc2ccc(-c4ccccc4)cc2)O3)cc1 was tested, and the cytotoxicity call was “inactive”.
In the case of C[C@@H]1CN([C@H](C)CO)C(=O)c2cc(NC(=O)Nc3cccc4ccccc34)ccc2O[C@@H]1CN(C)Cc1ccccc1, the cytotoxicity call is reported as “active”.
For COCCNC(=O)C[C@H]1CC[C@@H](NS(=O)(=O)c2ccc(C)cc2)[C@H](CO)O1, the cytotoxicity call was “inactive”.
With C[C@H]1CN([C@@H](C)CO)C(=O)Cc2cc(NS(C)(=O)=O)ccc2O[C@H]1CN(C)C(=O)Nc1ccc(F)cc1 the cytotoxicity call was “inactive”.
COc1cccc(NC(=O)N(C)C[C@H]2Oc3cc(C#CC4(O)CCCC4)ccc3S(=O)(=O)N([C@H](C)CO)C[C@@H]2C)c1 was tested, and the cytotoxicity call was “inactive”.
In the case of C[C@@H]1CCCCO[C@H](CN(C)S(=O)(=O)c2cn(C)cn2)[C@@H](C)CN([C@@H](C)CO)C(=O)c2cc(NC(=O)c3ccncc3)ccc2O1, the cytotoxicity call is reported as “inactive”.
